# Measurements published in PubChem BioAssay (EPA / NIEHS).
# Several values for one entry are separate records, joined by “and”; a condition that tells them apart may be missing. Equal values may be shown once. Results filed as inconclusive are left out. Activity calls are given as the source filed them. Rule for the calls, unless noted: active = hit-call score of the fitted dose curve at least 0.9, where 1 is the maximum; inconclusive = response in the unintended direction; inactive = score below 0.9.
# Legend:
# [1] = CCTE_Mundy_HCI_iCellGluta_NOG_NeuronCount: CCTE's Neurite Outgrowth Assay in iCellGluta cells for Neuron Count, Mundy Lab (AID 2284340);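 note: cells fixed about 48 h after compound addition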
# Procedure, shortened: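 Neuron count read by automated high-content imaging of Hoechst 33342 and betaIII-tubulin/Alexa Fluor-488 labelling in human iPSC glutamatergic neurons. Activity fitted relative to DMSO.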
# [2] = CCTE_Mundy_HCI_iCellGluta_NOG_NeuriteCount: CCTE's Neurite Outgrowth Assay in iCellGluta cells for Neurite Count, Mundy Lab (AID 2284342);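 note: chemical exposure about 48 hours starting 2 hours after plating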
# [3] = Tanguay_ZF_120hpf_MO24: Oregon State University Tanguay Lab 24 Hour Post-fertilization zebrafish Assay for Mortality (AID 2284389; active = hit-call score of the fitted dose curve at least 0.9, where 1 is the maximum; inactive = score below 0.9)
# Procedure, shortened: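 Dechorionated wild-type zebrafish embryos, 1 per well, statically exposed from 6 hpf at 28C, 0.64% DMSO final. Mortality scored as binary present/absent at 24 hpf by brightfield microscopy, relative to DMSO.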
# [4] = Tanguay_ZF_120hpf_DP24: Oregon State University Tanguay Lab 24 Hour Post-fertilization zebrafish Assay for Delayed Development (AID 2284390; active = hit-call score of the fitted dose curve at least 0.9, where 1 is the maximum; inactive = score below 0.9)
# Procedure, shortened: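 Dechorionated 5D wild-type zebrafish embryos exposed statically from 6 hpf, one per well, 0.64% DMSO final, 28 C, sealed and dark. Developmental progression scored at 24 hpf by brightfield as binary present/absent; dead embryos excluded.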
# [5] = Tanguay_ZF_120hpf_CRAN: Oregon State University Tanguay Lab 120 Hour Post-fertilization zebrafish Assay for Craniofacial Malformation (AID 2284397; active = hit-call score of the fitted dose curve at least 0.9, where 1 is the maximum; inactive = score below 0.9)
# Procedure, shortened: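 Dechorionated Tropical 5D wild-type zebrafish embryos, one per well, were statically exposed from 6 to 120 hpf at 28C in 0.64% DMSO, with 5uM trimethyltin chloride as positive control. Craniofacial malformation was scored present/absent by brightfield microscopy, relative to DMSO.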
# [6] = Tanguay_ZF_120hpf_AXIS: Oregon State University Tanguay Lab 120 Hour Post-fertilization zebrafish Assay for Axial Malformation (AID 2284398; active = hit-call score of the fitted dose curve at least 0.9, where 1 is the maximum; inactive = score below 0.9)
# Procedure, shortened: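 Dechorionated 5D wild-type zebrafish embryos exposed statically, one per well, from 6 to 120 hpf at 28C, 0.64% DMSO. Axial malformation scored as present/absent by brightfield microscopy at 120 hpf; dead embryos not scored.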
# SERPINA7 (gene 6906) = experiment: CCTE_GLTED_hTBG: CCTE's human Thyroxine-binding Globulin (TBG) Inhibition Assay, Great Lakes Toxicology and Ecology Division (GLTED) Lab (AID 2284343);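 note: active chemicals lower fluorescence versus DMSO baseline by displacing probe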
# Procedure, shortened: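 hTBG + test chem, 2 h; ANSA probe displacement; fluorescence readout ex380/em475; DMSO = neg ctrl/baseline; cell-free.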
# [7] = VALA_MIGHUV1_ScratchOnly_WoundArea: VALA Sciences human Umbilical Vein Endothelial Cell Migration (MIGHUV) Assay, Area of Scratch Wound Inhibited Recovery (AID 2284336)
# Procedure, shortened: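 HUVEC monolayers (9000 cells/well) were scratched after 24 h, dosed within 30 min (six concentrations, triplicate, 0.1% DMSO), allowed 24 h recovery, then fixed. Hoechst-stained nuclei in the wound imaged; cytochalasin D as reference.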
smiles,measurement,setting,value
O=C(O)C(F)(F)C(F)(F)C(F)(F)C(F)(F)C(F)(F)C(F)(F)C(F)(F)C(F)(F)C(F)(F)F,outcome,[1],inactive
same,outcome,[2],inactive
same,outcome,[3],inactive
same,outcome,[4],inactive
same,AC50,[5],19.5 µM (active)
same,outcome,[6],inactive
COc1ccc(O)c(C(C)(C)C)c1,outcome,[1],inactive
same,outcome,[2],inactive
CCCCCCOC(=O)c1ccccc1C(=O)OCCCCCC,AC50,SERPINA7 (gene 6906),5.7 µM (active)
Cc1ccccc1CO[C@@H]1C[C@@]2(C(C)C)CC[C@]1(C)O2,AC50,SERPINA7 (gene 6906),22.9 µM (active)
O=NN(c1ccccc1)c1ccccc1,AC50,SERPINA7 (gene 6906),13.9 µM (active)
Cc1cc(-c2ccc(N)c(C)c2)ccc1N,AC50,SERPINA7 (gene 6906),26.5 µM (active) and 35.2 µM (active)
Oc1ccc(C(c2ccc(O)cc2)(C(F)(F)F)C(F)(F)F)cc1,outcome,[7],inactive
same,AC50,SERPINA7 (gene 6906),17.1 µM (active)
CCCCCCCCCc1ccc(O)cc1,AC50,SERPINA7 (gene 6906),5.76 µM (active)
O=C(O)C(F)(F)C(F)(F)C(F)(F)C(F)(F)C(F)(F)C(F)(F)C(F)(F)C(F)(F)F,AC50,SERPINA7 (gene 6906),86.5 µM (active)
same,outcome,[3],inactive
same,outcome,[4],inactive
same,outcome,[5],inactive
same,outcome,[6],inactive
CCC(C)(c1ccc(O)cc1)c1ccc(O)cc1,AC50,SERPINA7 (gene 6906),13.7 µM (active)
CCOC(=O)C(O)(c1ccc(Cl)cc1)c1ccc(Cl)cc1,AC50,SERPINA7 (gene 6906),7.32 µM (active)
Sc1ccccc1,AC50,SERPINA7 (gene 6906),14.1 µM (active)
